Experimental data as given in PubChem BioAssay (NCATS).
Active and inactive are the calls of the source. Calls come from the whole dose curve.

Each compound was assayed against Tumor susceptibility gene 101 protein (Homo sapiens) (UniProt Q99816) (assay: qHTS Validation Assay for Iinhibitors of HIV-1 Budding by Blocking the Interaction of PTAP/TSG101 (AID 485342)). Conditions: TSG101-PTAP binding, fluorescence polarization, 4-point titration; series mostly up to 115 µM.
Description: NIH Molecular Libraries Probe Production Network [MLPCN]
NIH Chemical Genomics Center [NCGC]
PI Name: Dr. Eric Freed, NCI
Stages of the HIV-1 replication cycle, specifically virus assembly and release, provide underexploited targets for the development of novel antiviral inhibitors. The late stages of HIV-1 replication are mediated by the Gag precursor protein, Pr55Gag. Expression of Pr55Gag is both necessary and sufficient for the production of virus-like particles from Gag-expressing cells. The Gag protein hijacks key host proteins involved in endocytic machinery of the host cell to promote endosomal processing and viral budding. The budding process requires a direct interaction between a […] (PTAP) motif in the p6 domain of Gag and the cellular endosomal sorting protein known as Tsg101. In this way, the Gag PTAP motif promotes the host cells to recruit viral particles to the plasma membrane where the new viral particles are released, effectively turning the host cells into viral factories. A fluorescence anisotropy assay has been developed to quantitatively measure the PTAP-Tsg101 interaction which can be used to screen for inhibitors of this interaction.
NCGC Assay Protocol Summary:
Two uL of the Tsg101 binding domain in buffer (10 mM HEPES pH 7.5; 0.15 M NaCl, 0.01% Tween 20; 3 mM EDTA;0.1 mM TCEP) was dispensed into Greiner black MB 1536-well plates (final concentration 10 uM). Then, 23 nL of compounds or DMSO were delivered to each well using a pin tool. Finally, 2 uL of a FITC-labeled peptide containing the PTAP motif (1) in the same buffer was dispensed (50 nM final concentration) and the binding was allowed to proceed for 20 min. at r.t. Fluorescent polarization was determined using FITC excitation and polarized emission filters on a Perkin Elmer Viewlux.
Keywords: Tsg101, PTAP, Gag, HIV, fluorescent polarization, MLSMR, MLPCN, NIH Roadmap, qHTS, NCGC

Sequence of Tumor susceptibility gene 101 protein (Homo sapiens) (Q99816 whole entry, looked up): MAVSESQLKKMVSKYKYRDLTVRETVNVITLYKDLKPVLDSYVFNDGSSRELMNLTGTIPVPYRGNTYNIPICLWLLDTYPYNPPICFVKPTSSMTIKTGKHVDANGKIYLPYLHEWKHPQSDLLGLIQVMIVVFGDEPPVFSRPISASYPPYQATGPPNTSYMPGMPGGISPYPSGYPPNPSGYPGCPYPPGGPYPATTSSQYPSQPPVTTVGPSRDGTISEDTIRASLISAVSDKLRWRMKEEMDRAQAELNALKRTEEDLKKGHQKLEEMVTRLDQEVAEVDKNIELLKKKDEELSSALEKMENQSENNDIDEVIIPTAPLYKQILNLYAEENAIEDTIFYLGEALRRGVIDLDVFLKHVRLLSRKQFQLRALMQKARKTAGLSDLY

Compound	outcome
O=C(O)CCCc1ccc(N(CCCl)CCCl)cc1	inactive
CC(NC(C)(C)C)C(=O)c1cccc(Cl)c1 (stereo not given)	inactive
NCCc1ccc(O)cc1	inactive
COc1ccc2c(c1OC)C(=O)O[C@H]2[C@@H]1c2cc3c(cc2CCN1C)OCO3	inactive
O=C(CCCN1CCC2(CC1)C(=O)NCN2c1ccccc1)c1ccc(F)cc1	inactive
Cc1ncsc1CCCl	inactive
O=c1[nH]oc2c1CCNC2	inactive
CCCCC/C=C\C/C=C\C/C=C\C/C=C\CCCC(=O)NCC(=O)O	inactive
O=P1(N(CCCl)CCCl)NCCCO1 (stereo not given)	inactive
C=C(C)[C@H]1CN[C@H](C(=O)O)[C@H]1CC(=O)O	inactive
CN1C(=O)CCS(=O)(=O)C1c1ccc(Cl)cc1 (stereo not given)	inactive
CCC1(c2ccc(N)cc2)CCC(=O)NC1=O (stereo not given)	inactive
CC(C)(C)NCC(O)c1ccccc1Cl (stereo not given)	inactive
CC(C)N(CCC(C(N)=O)(c1ccccc1)c1ccccn1)C(C)C (stereo not given)	inactive
CC(C)c1cccc(C(C)C)c1O	inactive
